Active and inactive are the calls of the source.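 Rule for the calls: active = every separate test run called active, meaning the signal drops and a potency is fitted within twice the top valid dose; inconclusive = runs disagree, poor fit, or flat partial inhibition; inactive = all runs inactive, flat, opposite direction or too weak.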

The target of this assay is Mitogen-activated protein kinase 3 (Homo sapiens) (UniProt P27361). As to the kind of experiment: inhibition of MAPK3 kinase activity – biochemical, ADP-Glo luminescence, cherry pick, set 2, selectivity assay for Dyrk1A inhibitor NFAT project, dose response (AID 602295). To be noted: ERK1 kinase, 120 min; series mostly up to 10 µM.
Chain of Mitogen-activated protein kinase 3 (Homo sapiens) (P27361 whole entry, looked up): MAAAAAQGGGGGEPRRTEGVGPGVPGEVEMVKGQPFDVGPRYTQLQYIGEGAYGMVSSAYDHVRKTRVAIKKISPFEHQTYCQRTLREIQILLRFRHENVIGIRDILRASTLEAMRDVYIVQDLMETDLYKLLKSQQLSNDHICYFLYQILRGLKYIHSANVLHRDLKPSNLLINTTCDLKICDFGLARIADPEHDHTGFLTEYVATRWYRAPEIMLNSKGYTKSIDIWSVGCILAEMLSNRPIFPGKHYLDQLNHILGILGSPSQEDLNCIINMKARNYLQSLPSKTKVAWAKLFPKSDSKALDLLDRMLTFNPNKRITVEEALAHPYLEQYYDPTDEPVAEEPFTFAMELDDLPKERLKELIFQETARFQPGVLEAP
Take `CN(Cc1cccs1)c1ncnc2ccc(-c3ccc4c(c3)OCO4)cc12`: the outcome was inactive. `NC(=O)c1c(NC(=O)c2ccc(N3C(=O)CCC3=O)cc2)sc2c1CCCC2`: the compound was classed as inactive. `O=C(O)COc1ccc(/C=C/c2nc3ccc([N+](=O)[O-])cc3s2)cc1`: the compound was classed as inactive. The value for `N#Cc1c(C(F)(F)F)cc(-c2cccc(Cl)c2)[nH]c1=O` was “inactive”; that for `COc1cccc(Nc2ncnc3ccccc23)c1` was “inactive”; that for `O=C(CSc1nnnn1-c1ccc(O)cc1)Nc1ccc(N2CCOCC2)c(Cl)c1` was “inactive”. To `COc1ccc2c(Cl)c(C(=O)NCc3ccco3)sc2c1` belongs “inactive”. The value for `CCOC(=O)c1ccc(-c2ccc3ncnc(NCc4ccc(C)o4)c3c2)o1` was “inactive”; that for `Cc1nc(NC(=O)c2ccccc2)sc1-c1csc(N)n1` was “inactive”; that for `CN(C)S(=O)(=O)c1ccc(Cl)c(C(=O)Nc2cccc3ncccc23)c1` was “inactive”.

Turning to `Cc1csc(CN(C)c2ncnc3ccc(-c4ccc5c(c4)OCO5)cc23)n1`, the compound was classed as inactive. The value for `c1cncc(CNc2nccc(-c3ccc4c(c3)OCO4)n2)c1` was “inactive”; that for `CC(Nc1nc(-c2cccnc2)nc2ccccc12)c1ccc(F)cc1` (configuration not stated) was “inactive”; that for `Cc1cc(NCCCn2ccnc2)n2ncc(-c3ccc(Cl)cc3)c2n1` was “inactive”. The value for `Clc1ccc(CNc2nccc(-c3ccc4cn[nH]c4c3)n2)cc1Cl` was “inactive”. For the compound `c1cncc(-c2nc(NCc3ccco3)c3ccccc3n2)c1`, the call was inactive.

Consider `O=C(Nc1nc(-c2ccc3c(c2)OCCO3)cs1)c1ccco1`, for which the call was inactive. The value for `CCN1CCN(Cc2ccc(NC(=O)c3ccc(C)c(/C=C/c4cnc(Nc5cc(N6CCNCC6)nc(C)n5)cn4)c3)cc2C(F)(F)F)CC1` was “inactive”. To `CC(=O)Nc1ccc(Nc2cc(C)nc3c(-c4ccccc4)cnn23)cc1` belongs “inactive”. To `Clc1ccc(CNc2ncncc2-c2ccc3c(c2)OCO3)cc1` belongs “inactive”. On to `Cc1nc(NC(=O)c2ccccc2)sc1-c1csc(NCc2ccco2)n1`, for which the call was inactive. The value for `Clc1ccc(CNc2ccnc(-c3ccc4[nH]ncc4c3)n2)cc1Cl` was “inactive”; that for `CCCC(=O)Nc1nc(-c2ccc3c(c2)OCCO3)cs1` was “inactive”. To `Cc1nc(N)sc1-c1csc(Nc2ccccc2)n1` belongs “inactive”; to `Fc1c(-c2ccc3ncnc(NCc4cccs4)c3c2)ccc2c1OCO2`, “inactive”.

For `Clc1ccc(CNc2cc(-c3ccc4c(c3)OCO4)ncn2)cc1`, the compound was called inactive. In the case of `Cc1c(-c2ccnc(NCc3ccc(Cl)cc3)n2)sc(=O)n1C`, the result was inactive.

Consider `Clc1cc(Cl)cc(CNc2ncncc2-c2ccc3c(c2)OCO3)c1`, for which the outcome was inactive. To `CCOC(=O)c1ccc(-c2ccc3ncnc(N(C)Cc4sccc4C)c3c2)o1` belongs “inactive”. Regarding `Cc1occc1CNc1ncnc2ccc(-c3ccc4c(c3)OCO4)cc12`, the outcome was inactive. The value for `c1nc(NCC2CCCO2)c2cc(-c3ccc4c(c3)OCO4)ccc2n1` (configuration not stated) was “inactive”.

Consider `c1cncc(CNc2nccc(-c3ccc4[nH]ncc4c3)n2)c1`, for which the compound was called inactive.

Values taken from PubChem BioAssay AID602295 (Broad Institute, 2012).
